Experimental data taken from PubChem BioAssay (EPA / NIEHS).
The source made the active and inactive calls. Rule for the calls: active = hit-call score of the fitted dose curve at least 0.9, where 1 is the maximum; inactive = score below 0.9.

Tests used:
Conditions in all cases: mRNA level, 48 h; actives raise or lower the signal
[1] = read-out: Fatty Acid-Binding Protein 1 (FABP1), FABP1 (gene 2168); assay: LTEA_HepaRG_FABP1: Life Technologies and Expression Analysis (LTEA) Assay for Fatty Acid-Binding Protein 1 (FABP1) using HepaRG (AID 2283494)
Outline: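 HepaRG, 48 h post-plating switched to serum-free induction medium, then dosed 48 h (duplicate, 8 pts, ≤100 uM, 0.5% DMSO). RNA → Fluidigm TaqMan qRT-PCR, FABP1 normed to ACTB/GAPDH/POLR2A. Bidirectional curve fit vs DMSO.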

[2] = read-out: Cytochrome P450 4A22 (Homo sapiens) (UniProt Q5TCH4); assay: LTEA_HepaRG_CYP4A22: Life Technologies and Expression Analysis (LTEA) Assay for Cytochrome P450 4A22 (CYP4A22) using HepaRG (AID 2283495)
Outline: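 Differentiated HepaRG cells in serum-free induction medium exposed 48 h in duplicate to eight half-log concentrations up to 100 uM in 0.5% DMSO. CYP4A22 mRNA quantified by TaqMan qRT-PCR, normalized to ACTB, GAPDH and POLR2A; bidirectional fit versus DMSO.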

[3] = read-out: Cytochrome P450 7A1 (Homo sapiens) (UniProt P22680); assay: LTEA_HepaRG_CYP7A1: Life Technologies and Expression Analysis (LTEA) Assay for Cytochrome P450 7A1 (CYP7A1) using HepaRG (AID 2283496)
Outline: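 Gene expression endpoint in human HepaRG liver cells treated for 48 h with test chemicals (up to 100 uM, 0.5% DMSO). Values come from bidirectional concentration-response fitting versus DMSO.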

[4] = read-out: Glutathione S-Transferase (GSTA2), GSTA2 (gene 2939); assay: LTEA_HepaRG_GSTA2: Life Technologies and Expression Analysis (LTEA) Assay for Glutathione S-Transferase (GSTA2) using HepaRG (AID 2283497)
Outline: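 HepaRG, 48 h dosing, 8-pt half-log CRC from 100 uM, 0.5% DMSO vehicle, n=2; RNA → Fluidigm TaqMan qRT-PCR; GSTA2 vs ACTB/GAPDH/POLR2A; gain/loss fit vs DMSO.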

[5] = read-out: Glutamate-cysteine ligase catalytic (GCLC), GCLC (gene 2729); assay: LTEA_HepaRG_GCLC: Life Technologies and Expression Analysis (LTEA) Assay for Glutamate-cysteine ligase catalytic (GCLC) using HepaRG (AID 2283498)
Outline: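 Read-out is GCLC transcript level by Fluidigm-based TaqMan qRT-PCR, normalized to three housekeeping genes and fitted in both directions relative to 0.5% DMSO. Human HepaRG cells received chemicals for 48 h, up to 100 uM.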

[6] = read-out: growth arrest and DNA damage 45 (GADD45G), GADD45G (gene 10912); assay: LTEA_HepaRG_GADD45G: Life Technologies and Expression Analysis (LTEA) Assay for growth arrest and DNA damage 45 (GADD45G) using HepaRG (AID 2283499)
Outline: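 Differentiated human HepaRG cells, 48 h post-plating, exposed 48 h in serum-free induction medium to 8 half-log concentrations (top 100 uM, 0.5% DMSO) in duplicate. GADD45G mRNA measured by Fluidigm TaqMan qRT-PCR, normalized to ACTB, GAPDH, POLR2A; bidirectional fit versus DMSO.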

[7] = read-out: Glutamate-cysteine ligase regulatory (GCLM), GCLM (gene 2730); assay: LTEA_HepaRG_GCLM: Life Technologies and Expression Analysis (LTEA) Assay for Glutamate-cysteine ligase regulatory (GCLM) using HepaRG (AID 2283500)
Outline: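 Human liver HepaRG cultures receive test chemicals for 48 hours at up to 100 uM in 0.5% DMSO. GCLM expression is measured by qRT-PCR and analysed for increases or decreases against vehicle.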

[8] = read-out: Glutathione S-transferase M3 (GSTM3), GSTM3 (gene 2947); assay: LTEA_HepaRG_GSTM3: Life Technologies and Expression Analysis (LTEA) Assay for Glutathione S-transferase M3 (GSTM3) using HepaRG (AID 2283501)
Outline: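 Differentiated human HepaRG cells were exposed in duplicate for 48 h in serum-free induction medium, 8 points from 100 uM top in half-log steps, 0.5% DMSO. GSTM3 mRNA was measured by TaqMan qRT-PCR, normalized to ACTB, GAPDH and POLR2A; bidirectional fit versus DMSO.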

[9] = read-out: Heat shock 70 kDa protein 1 (HSPA1A), gene 3303; assay: LTEA_HepaRG_HSPA1A: Life Technologies and Expression Analysis (LTEA) Assay for Heat shock 70 kDa protein 1 (HSPA1A) using HepaRG (AID 2283502)
Outline: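 HSPA1A induction in human HepaRG liver cells is measured after 48 h of chemical treatment (100 uM maximum, 0.5% DMSO vehicle). Expression comes from qRT-PCR normalized to endogenous controls.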

[10] = read-out: 3-Hydroxy-3-Methylglutaryl-CoA Synthase 2 (HMGCS2), HMGCS2 (gene 3158); assay: LTEA_HepaRG_HMGCS2: Life Technologies and Expression Analysis (LTEA) Assay for 3-Hydroxy-3-Methylglutaryl-CoA Synthase 2 (HMGCS2) using HepaRG (AID 2283504)
Outline: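 Human HepaRG cells in serum-free induction medium were exposed in duplicate for 48 h to 8-point half-log series from 100 uM top in 0.5% DMSO. HMGCS2 mRNA measured by TaqMan qRT-PCR, normalised to ACTB, GAPDH, POLR2A; bidirectional fit versus DMSO.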

[11] = read-out: HGF (gene 3082); assay: LTEA_HepaRG_HGF: Life Technologies and Expression Analysis (LTEA) Assay for Hepatocyte Growth Facto (HGF) using HepaRG (AID 2283505)
Outline: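 Differentiated HepaRG cells in serum-free induction medium exposed 48 h in duplicate, 8 half-log concentrations from 100 uM in 0.5% DMSO. HGF mRNA by qRT-PCR, normalised to ACTB, GAPDH, POLR2A; bidirectional fitting.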

[12] = read-out: Insulin Like Growth Factor 1 (IGF1), IGF1 (gene 3479); assay: LTEA_HepaRG_IGF1: Life Technologies and Expression Analysis (LTEA) Assay for Insulin Like Growth Factor 1 (IGF1) using HepaRG (AID 2283506)
Outline: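 Using human HepaRG liver cells, IGF1 transcript induction or suppression is measured 48 h after dosing across eight concentrations capped at 100 uM. Values derive from bidirectional concentration-response fitting with DMSO as baseline.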

[13] = read-out: Intercellular Adhesion Molecule 1 (ICAM1), ICAM1 (gene 3383); assay: LTEA_HepaRG_ICAM1: Life Technologies and Expression Analysis (LTEA) Assay for Intercellular Adhesion Molecule 1 (ICAM1) using HepaRG (AID 2283507)
Outline: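 Differentiated human HepaRG cells in serum-free induction medium exposed 48 h in duplicate to 8 half-log concentrations (top 100 uM, 0.5% DMSO). ICAM1 mRNA quantified by TaqMan qRT-PCR, normalized to ACTB, GAPDH and POLR2A; bidirectional fitting versus DMSO.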

[14] = read-out: Insulin-like growth factor-binding protein 1 (IGFBP1), IGFBP1 (gene 3484); assay: LTEA_HepaRG_IGFBP1: Life Technologies and Expression Analysis (LTEA) Assay for Insulin-like growth factor-binding protein 1 (IGFBP1) using HepaRG (AID 2283508)
Outline: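 HepaRG cells, plated 48 h then switched to serum-free induction medium, exposed in duplicate for 48 h to 8-point half-log series from 100 uM in 0.5% DMSO. mRNA measured by qRT-PCR, normalized to ACTB/GAPDH/POLR2A; bidirectional fit versus DMSO.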

[15] = read-out: Interleukin 6 (IL6), IL6 (gene 3569); assay: LTEA_HepaRG_IL6: Life Technologies and Expression Analysis (LTEA) Assay for Interleukin 6 (IL6) using HepaRG (AID 2283509)
Outline: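 HepaRG, ~100,000 cells/well, 48 h pre-culture; serum-free induction medium; cmpd 8-pt half-log from 100 uM, 0.5% DMSO, duplicate, 48 h. Lysis in RLT, TaqMan qRT-PCR; gain or loss vs DMSO.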

[16] = read-out: Interleukin 6 Receptor (IL6R), IL6R (gene 3570); assay: LTEA_HepaRG_IL6R: Life Technologies and Expression Analysis (LTEA) Assay for Interleukin 6 Receptor (IL6R) using HepaRG (AID 2283510)
Outline: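 Concentration-response in human liver HepaRG cells: eight concentrations from 100 uM downward by half-logs, 48 h exposure, 0.5% DMSO vehicle. IL6R mRNA change measured by qRT-PCR and fitted in both directions relative to vehicle.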

[17] = read-out: Potassium channel subfamily K member 1 (KCNK1), KCNK1 (gene 3775); assay: LTEA_HepaRG_KCNK1: Life Technologies and Expression Analysis (LTEA) Assay for Potassium channel subfamily K member 1 (KCNK1) using HepaRG (AID 2283511)
Outline: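 Gain or loss of KCNK1 mRNA is the read-out, quantified by qRT-PCR against three housekeeping genes after 48 h chemical treatment of human HepaRG liver cells. Concentrations ran from 100 uM downward in half-log steps, vehicle 0.5% DMSO.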

[18] = read-out: Keratin 19 (KRT19), KRT19 (gene 3880); assay: LTEA_HepaRG_KRT19: Life Technologies and Expression Analysis (LTEA) Assay for Keratin 19 (KRT19) using HepaRG (AID 2283512)
Outline: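 Differentiated HepaRG cells in serum-free induction medium, exposed 48 h in duplicate to 8 half-log concentrations up to 100 uM in 0.5% DMSO. KRT19 mRNA by qRT-PCR, normalized to ACTB, GAPDH, POLR2A; bidirectional fit vs DMSO.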

[19] = read-out: JUN Transcription Factor, JUN (gene 3725); assay: LTEA_HepaRG_JUN: Life Technologies and Expression Analysis (LTEA) Assay for JUN Transcription Factor using HepaRG (AID 2283513)
Outline: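 Human HepaRG liver cells receive test chemicals in 0.5% DMSO for 48 h across an eight-point range topping at 100 uM. Expression changes in JUN are scored in both directions against the DMSO vehicle.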

[20] = read-out: Hypoxia-inducible factor 1-alpha (Homo sapiens) (UniProt Q16665); assay: LTEA_HepaRG_HIF1A: Life Technologies and Expression Analysis (LTEA) Assay for Hypoxia-inducible factor 1 (HIF1A) Trancription factor using HepaRG (AID 2283503)
Outline: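 HepaRG, 48 h exposure, 8-pt half-log series from 100 uM, 0.5% DMSO vehicle, duplicates. Readout: HIF1A transcript by qRT-PCR (Fluidigm array), housekeeping-normalised. Bidirectional curve fit vs DMSO baseline.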

Measured: AC50

Hypoxia-inducible factor 1-alpha (Homo sapiens), sequence (Q16665 whole entry, looked up): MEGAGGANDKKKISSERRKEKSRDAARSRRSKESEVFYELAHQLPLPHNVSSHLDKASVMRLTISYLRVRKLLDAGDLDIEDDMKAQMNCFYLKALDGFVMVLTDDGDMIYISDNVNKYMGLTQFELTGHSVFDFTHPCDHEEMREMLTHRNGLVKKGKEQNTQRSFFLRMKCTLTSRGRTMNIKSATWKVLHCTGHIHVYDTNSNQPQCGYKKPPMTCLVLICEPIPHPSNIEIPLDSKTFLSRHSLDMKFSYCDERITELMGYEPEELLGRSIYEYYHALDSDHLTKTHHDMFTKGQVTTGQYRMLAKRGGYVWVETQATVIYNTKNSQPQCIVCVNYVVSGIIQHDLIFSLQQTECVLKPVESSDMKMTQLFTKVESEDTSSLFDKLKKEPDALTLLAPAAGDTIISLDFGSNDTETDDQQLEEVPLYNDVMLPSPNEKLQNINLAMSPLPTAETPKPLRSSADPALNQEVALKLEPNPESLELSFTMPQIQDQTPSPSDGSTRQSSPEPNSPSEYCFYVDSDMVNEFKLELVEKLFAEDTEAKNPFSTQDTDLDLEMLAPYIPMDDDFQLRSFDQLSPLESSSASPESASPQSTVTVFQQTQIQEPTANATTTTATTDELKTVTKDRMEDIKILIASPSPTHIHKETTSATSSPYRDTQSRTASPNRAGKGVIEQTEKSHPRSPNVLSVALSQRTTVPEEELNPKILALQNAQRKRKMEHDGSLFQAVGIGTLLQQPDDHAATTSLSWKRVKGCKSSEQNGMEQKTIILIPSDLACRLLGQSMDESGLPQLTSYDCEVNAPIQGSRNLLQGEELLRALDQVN

OC(c1ccc(Cl)cc1)(c1cncnc1)c1ccccc1Cl (centres undefined)
active: [1] 80.4 µM | [2] 72.9 µM | [3] 77 µM | [4] 74.8 µM | [5] 50 µM | [6] 68.7 µM | [7] 57.8 µM | [10] 82 µM | [11] 62 µM | [12] 37.3 µM | [13] 74.3 µM | [14] 71.9 µM | [15] 73 µM | [17] 50 µM
inactive: [8] | [9] | [16] | [18] | [19]

CC(C)(C)c1ccc(CSc2cnn(C(C)(C)C)c(=O)c2Cl)cc1
active: [1] 2.8 µM | [2] 1.74 µM | [3] 26.1 µM | [4] 8.51 µM | [6] 2.07 µM | [7] 4.86 µM | [10] 2.38 µM | [12] 1.88 µM | [13] 2.69 µM | [14] 3.43 µM | [15] 2.84 µM | [18] 1.58 µM
inactive: [5] | [8] | [9] | [20] | [11] | [16] | [17] | [19]

CCCCC(CC)COC(=O)c1ccccc1C(=O)OCC(CC)CCCC (centres undefined)
inactive: all assays above

COP(N)(=O)SC (centres undefined)
inactive: all assays above

CN(C)C(=S)SSC(=S)N(C)C
inactive: all assays above
